This test has as its system VDR:RXRa (NR concentration 270 nM, RXRa partner concentration 90 nM). The test can be described thus: PBM binding z-score (relative to random genomic background probes); higher = stronger binding; sequences stand for … in GC…GCGATTGACAGCGTAGAATGAAGG
Here is the method: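 Protein-binding microarray (Agilent 4x180K custom design, double-stranded 60-nt probes: 5' GC cap, 34-nt variable region, 24-nt constant primer region; full probe sequence given). Purified or IVT nuclear receptor:RXRα heterodimers (3:1 NR:RXRα, mostly 270:90 nM) or homodimers were incubated for 1 h in PBS with 2% milk and no ligand, then detected with Alexa488 antibodies. Fluorescence from o1-orientation probes (~5 replicates averaged) was converted to z-scores against 500 random hg19 background probes. Variable regions are seed direct-repeat (DR0–DR5) sites, all their single-nucleotide variants and half-site ablations.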
With CAAACTAGGTCACAGAGGTTAAAGTCCGTGCGTA, the PBM binding z-score was 6.72.

In turn, CCTAGTAGGTTACGAGGGGGCATTCAGTGCGAAT gave a PBM binding z-score of 5.12.

Sequence CTATGTCGGTTAAGGGGGTCATTCAGTTTGAAAG showed a PBM binding z-score of 6.77.

TCTACTTGGTCACGGAGGTCACACACGACGGGTA yielded a PBM binding z-score of 5.85.

As to ACTTACGGGTCAACGAAGTTATAGCACGCGTATA, the PBM binding z-score was 4.19.

TCAGATAGGTAAAGGTGAAAGTCGAACGATATGA gave a PBM binding z-score of 0.979.

CGTCCAACGTCAGCAGGTCAGTGAAAGCGACGTG: the PBM binding z-score was -0.198.

Sequence CGAACCAGGTCAAAGGACAGTGAAAGGCGACGTA showed a PBM binding z-score of 2.44.

For the sequence AGAATGAGGTTAAGATTAGGGAAACAGAATACAT, the PBM binding z-score came to 1.36.

TCTCGGAGGACACGAAAAGTCAGAGCTCGACATC: the PBM binding z-score was -0.0283.

On to CAAACTAGGTCACGAAAGGTCAAAGTTGAATGAC, for which the PBM binding z-score turned out to be 6.81.

ACTAGTTGGTAAGCTGAGGTCACACACAATTCGG: the PBM binding z-score came to 3.71.

As for ATATGTAGGTTAGGGTCATTCAGAAAGTAGGGAA, the PBM binding z-score was found to be 4.7.

In turn, CTATGTAGGTTAAGGGGGTCGTTCAGTTTGAAAG yielded a PBM binding z-score of 6.43.

For the sequence GATAGTTGGTCAGTAAAAGGTCACACACCGGTCG, the PBM binding z-score is 3.94.

Consider CCGAGTAGGTTACGGGGGGGCATTCAGTGCGAAT, for which the PBM binding z-score came to 5.49.

CGTCAAAGTTCAACTAATGTAACGTAAAGCACGC yielded a PBM binding z-score of 4.2.

Take CAGACTAGGTCAAAGGTCAAAGTCGAGCCAACCA: the PBM binding z-score is 6.58.

The sequence TCGAGTAGGTTACTGGGGCATTCAGGGATGAAGA yielded a PBM binding z-score of 0.313.

For the sequence CAAAGTAGGTCAAGGTCAAAGTCGGTTTGTGCCA, the PBM binding z-score was found to be 5.27.

Turning to CAAACTAGGTCAAGAGGTCAAAGGCCGCTTCCCG, the PBM binding z-score was 5.83.

TCTAGTTGGTGACGGAGGTCACACACGACGGGTA showed a PBM binding z-score of 3.98.

In the case of CGAACTAGGTCAAAGAACAGTGAAAGGCGACGTA, the PBM binding z-score worked out at 0.943.

On to CCTTACGGGTCACTGACAGCTTATAGCATTTGGA, for which the PBM binding z-score stood at 3.11.

Sequence ATATGTAGGTTAGGGTCATTCGGAAAGTAGGGAA came in with a PBM binding z-score of 4.45.

Sequence ATACCAAGGTTATCGTGAGGTCGTTGATACTAAC registered a PBM binding z-score of 4.98.

In turn, CGCACTAGGTCACCAGGACAGTGAAGAGGTTGGA came in with a PBM binding z-score of 1.87.

In turn, CAAACTAGGTCAAAGGTCAAAGCCGAGCCAACCA registered a PBM binding z-score of 6.79.

Take CGATCTAGGTCACCAGGACAGTGAAGAGGTTGGA: the PBM binding z-score was 1.76.

CCGAGTACGTTACGAGGGGGCATTCAGTGCGAAT: the PBM binding z-score is 4.15.

Regarding ATATGTAGGTGAGGGTCATTCAGAAAGTAGGGAA, the PBM binding z-score stood at 3.42.

In the case of CTAACTAGGTCAAAGGACAGTGAAAGGCGACGTA, the PBM binding z-score was found to be 1.3.

With CGTCAAAGTTCATGGTAACGTAACAGAAAGCAGC, the PBM binding z-score came out at 4.33.

As for CGAACTAGGACACCAGGACAGTGAAGAGGTTGGA, the PBM binding z-score is -0.285.

In turn, TCGAGTAGGTTACGGGGGCATTCATGGATGAAGA had a PBM binding z-score of 3.71.

In the case of ATCGAAACGTCGTGAGGTGAGTATACAGAAAGGC, the PBM binding z-score was -0.25.

Sequence ATCGAAAGGTCGTGAGGTGAGTACACAGAAAGGC had a PBM binding z-score of 4.14.

With TCGAGTAGGTTACGGGGCCATTCAGGGATGAAGA, the PBM binding z-score worked out at 1.26.

In turn, CCTTACGGGTCAAGGTTATCGCACGGGTGGTACG showed a PBM binding z-score of 3.69.

With CCTAGTGGGCCAAAGGTCATTGATTCCAATGCTC, the PBM binding z-score worked out at 4.68.

For the origin of these results see the supplement of paper PMC6555819.
